Source: paper PMC13494018

B1: design_614_ef6b398b-10cb-4a07-8087-96dafb4f9c83_2192_dldesign_0_cycle1_af2pred (protein)
chain: AAAALQAATIALGSLRALAESARRSNAESAKKLAELAEDLAADAKANAAKAAADPAYAAQAKAVAEEAKRALEETKRIAEEKAEA
B2: design_615_ab801fab-270b-4f6a-b2b5-83c165df418c_153_dldesign_0_cycle1_af2pred (protein)
chain: SAAGEIGAKAIEAMKKAYEYAKLYESGEDEKAKEKAKEAAEKLKELAKEAAKAGAAGARLAKVAKASAENALKIAKE
B3: design_615_ab801fab-270b-4f6a-b2b5-83c165df418c_149_dldesign_0_cycle1_af2pred (protein)
chain: AAAALEAIRDEGAATLTALAGPQLGALFRVAVQAAISGKLELAEQLLDAVVAEAAAINPAAAEKAKELKALALAIARA
B4: design_615_ab801fab-270b-4f6a-b2b5-83c165df418c_209_dldesign_0_cycle1_af2pred (protein)
chain: SAQAQEAATRAAEALARHLARQVAEHGVSDADFEGNVDILVALGRQSAAAGEAAAAVLEEAKAADPERFGAAAERLKAAAAEAK
B5: design_615_ab801fab-270b-4f6a-b2b5-83c165df418c_650_dldesign_0_cycle1_af2pred (protein)
chain: SSEREVLEAEGREWGRLIAAADAVSPALAAEVARALAEKAVADPGFLYALNVAVATVAREGSPAAAAVARAALAEASKAVIAKL
B6: design_615_ab801fab-270b-4f6a-b2b5-83c165df418c_251_dldesign_0_cycle1_af2pred (protein)
chain: AAAAAEAAAVQARGGALLDELKERTSELSPEAVSRASLLLTRGLTYASQPATLAEGRRYVDEAEAIIRSA
B7: design_615_ab801fab-270b-4f6a-b2b5-83c165df418c_671_dldesign_0_cycle1_af2pred (protein)
chain: SPDAVAARGYLAMLRAAVAELERAAEELARDPEKAAEARALVERARALLAEAEALLADPAQAAAAAAAARAALEEVLEFIRRARELAA
B8: design_615_ab801fab-270b-4f6a-b2b5-83c165df418c_702_dldesign_0_cycle1_af2pred (protein)
chain: GEELREKAEKEAKQTLELVEGALEYAKTASPEAAALMEKALEEVKKLIELGKKSDAEEYAKYVEKARKVAFNAIAQATALIAA
B9: design_615_ab801fab-270b-4f6a-b2b5-83c165df418c_110_dldesign_0_cycle1_af2pred (protein)
chain: SAELAKLNGEALELAKLGAEEGAEYAEKAMELVIEAARLAGDEEGAKYAEEMREEALKAAKESPKEAAQIVMTALSRVFSRIAA
B10: design_615_ab801fab-270b-4f6a-b2b5-83c165df418c_67_dldesign_0_cycle1_af2pred (protein)
chain: AVKEEAQKVLAESLEYMEKYKDDKEVVAEFNKAANYASKAITGPEETGKEYLAKAKEYLEKGKALAKEKEA
B11: design_615_ab801fab-270b-4f6a-b2b5-83c165df418c_121_dldesign_0_cycle1_af2pred (protein)
chain: GKDEELAKEAKKIAEAAEGVAASALALAAQPGLLAAAAAFARKAAEELERLGKENSKELEKVAKKEAKRAKEAAERVEAALKAATA
B12: design_615_ab801fab-270b-4f6a-b2b5-83c165df418c_662_dldesign_0_cycle1_af2pred (protein)
chain: AAAQAKALAAEAKAYIAKAKEAAAAGNLGEAAQLASKALLKAAQAANLDPAFAPVLDEAQATVEAIAAAQAAAA
B13: design_615_ab801fab-270b-4f6a-b2b5-83c165df418c_137_dldesign_0_cycle1_af2pred (protein)
chain: MEKEKELLKKAKELYEAAKTMAEVAKNAVALGHRSGALAAIKGIEQAAKAIEELAKEAKDEEVKKKIKELAKEAKKLAEEMKKLAEKA
B14: design_615_ab801fab-270b-4f6a-b2b5-83c165df418c_0_dldesign_0_cycle1_af2pred (protein)
chain: AAAERLAQRLEAARLIAEAAGVPEEVARRVAELVADPATFPEAVALAKAVGGGAMLILAAARSGSLENARKMAEAAA
B15: design_615_ab801fab-270b-4f6a-b2b5-83c165df418c_597_dldesign_0_cycle1_af2pred (protein)
chain: AAAAEAITKATLAAIEKTAEKIVEAAEKATPEEAKKLAESVKKLAETGVGIATAASPELGKEAKEKAEKLKEKAKEAVKKVKE
B16: design_615_ab801fab-270b-4f6a-b2b5-83c165df418c_622_dldesign_0_cycle1_af2pred (protein)
chain: VTPEEAHQALASTVMRLAQQLGLSGGAISTGLRLASEAARAFAEDPEKMRKVVEEGAKKIEALEGEKGKVVGEELRRKAEEIVA
B17: design_615_ab801fab-270b-4f6a-b2b5-83c165df418c_234_dldesign_0_cycle1_af2pred (protein)
chain: LEESARKAAELALDLAKYAAANPATAPQALASIAGLARNAIEAGAEAAKLMAEALKKGAEYVAKNGTAAQAEQVKAIRERAERGAREA
B18: design_615_ab801fab-270b-4f6a-b2b5-83c165df418c_246_dldesign_0_cycle1_af2pred (protein)
chain: AEREEAALAEAEKALAEAKKLVEAALADPATAATTVGEATALLTAAIERASREVSPERALEVAQEAARIQADGIKALA
B19: design_615_ab801fab-270b-4f6a-b2b5-83c165df418c_555_dldesign_0_cycle1_af2pred (protein)
chain: AAAALAAAAAAARAAATAALAETLELAEEAQRLGDSETSLALSRQANRIAGLYIAGVRDPRLAPEAGKRAEELRREAERLYKEAL

target: CD276, Q5ZPR3
Sequence (Q5ZPR3 whole entry): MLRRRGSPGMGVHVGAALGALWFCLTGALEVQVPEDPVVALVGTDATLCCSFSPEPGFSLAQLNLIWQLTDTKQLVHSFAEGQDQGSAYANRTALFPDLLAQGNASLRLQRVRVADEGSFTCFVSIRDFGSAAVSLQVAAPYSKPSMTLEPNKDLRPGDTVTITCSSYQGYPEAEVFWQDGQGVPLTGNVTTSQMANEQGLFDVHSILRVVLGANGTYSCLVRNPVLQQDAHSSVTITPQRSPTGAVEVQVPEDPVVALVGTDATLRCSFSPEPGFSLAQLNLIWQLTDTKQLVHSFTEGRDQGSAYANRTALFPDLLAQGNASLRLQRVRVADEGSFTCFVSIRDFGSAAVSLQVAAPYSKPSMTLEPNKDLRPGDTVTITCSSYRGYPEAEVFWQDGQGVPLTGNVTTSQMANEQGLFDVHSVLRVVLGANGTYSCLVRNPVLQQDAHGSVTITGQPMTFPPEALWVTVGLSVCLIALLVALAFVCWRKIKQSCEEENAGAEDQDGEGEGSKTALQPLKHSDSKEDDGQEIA

Binding in a display sort, inactive:
B1 not found
B2 not found
B3 not found
B4 not found
B5 not found
B6 not found
B7 not found
B8 not found
B9 not found
B10 not found
B11 not found
B12 not found
B13 not found
B14 not found
B15 not found
B16 not found
B17 not found
B18 not found
B19 not found
